Substitutions are numbered along the chain they refer to; changes in the protein carry UniProt numbers. Whole data set: some 16,000 sequences, median “ka relative to ugcaugu” near 0.096, cut for the highest 2% near 0.35. The list comes from a sample in which the highest values are over-represented; it also holds similar and randomly drawn sequences.
T1: RBFOX1 RRM RbFoxmut (Fox-RRM*) (Homo sapiens, UniProt Q9NWB1 109-208, R118D;E147R;N151S;E152T)
T1 sequence: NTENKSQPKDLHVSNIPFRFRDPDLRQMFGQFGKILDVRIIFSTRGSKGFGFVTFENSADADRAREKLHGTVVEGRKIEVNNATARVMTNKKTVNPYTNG

B1: CACAAUA (DNA:RNA)
RNA: GGGAGACCGGAAUUCAGAUUGUCCCACAAUAUUAAAUCCCGUCGUAGCCACCA
DNA 1: CAATCTGAATTCCGGTCTCCC
DNA 2: TGGTGGCTACGACGGGATT
B2: CGUAAUC (DNA:RNA)
RNA: B1 RNA with A26G, C27U, A31C
DNA 1: CAATCTGAATTCCGGTCTCCC
DNA 2: TGGTGGCTACGACGGGATT
B3: GGGUAUC (DNA:RNA)
RNA: B1 RNA with C25G, A26G, C27G, A28U, A31C
DNA 1: CAATCTGAATTCCGGTCTCCC
DNA 2: TGGTGGCTACGACGGGATT
B4: CGGUAUC (DNA:RNA)
RNA: B1 RNA with A26G, C27G, A28U, A31C
DNA 1: CAATCTGAATTCCGGTCTCCC
DNA 2: TGGTGGCTACGACGGGATT
B5: CGGCAUC (DNA:RNA)
RNA: B1 RNA with A26G, C27G, A28C, A31C
DNA 1: CAATCTGAATTCCGGTCTCCC
DNA 2: TGGTGGCTACGACGGGATT
B6: GGGCAUC (DNA:RNA)
RNA: B1 RNA with C25G, A26G, C27G, A28C, A31C
DNA 1: CAATCTGAATTCCGGTCTCCC
DNA 2: TGGTGGCTACGACGGGATT
B7: GGCAUCU (DNA:RNA)
RNA: B1 RNA with C25G, A26G, A29U, U30C, A31U
DNA 1: CAATCTGAATTCCGGTCTCCC
DNA 2: TGGTGGCTACGACGGGATT
B8: GGAGAUC (DNA:RNA)
RNA: B1 RNA with C25G, A26G, C27A, A28G, A31C
DNA 1: CAATCTGAATTCCGGTCTCCC
DNA 2: TGGTGGCTACGACGGGATT
B9: GGGAAUC (DNA:RNA)
RNA: B1 RNA with C25G, A26G, C27G, A31C
DNA 1: CAATCTGAATTCCGGTCTCCC
DNA 2: TGGTGGCTACGACGGGATT
B10: GGUAUCU (DNA:RNA)
RNA: B1 RNA with C25G, A26G, C27U, A29U, U30C, A31U
DNA 1: CAATCTGAATTCCGGTCTCCC
DNA 2: TGGTGGCTACGACGGGATT
B11: CGUCAUC (DNA:RNA)
RNA: B1 RNA with A26G, C27U, A28C, A31C
DNA 1: CAATCTGAATTCCGGTCTCCC
DNA 2: TGGTGGCTACGACGGGATT
B12: GUUAAUC (DNA:RNA)
RNA: B1 RNA with C25G, A26U, C27U, A31C
DNA 1: CAATCTGAATTCCGGTCTCCC
DNA 2: TGGTGGCTACGACGGGATT
B13: CGGAAUC (DNA:RNA)
RNA: B1 RNA with A26G, C27G, A31C
DNA 1: CAATCTGAATTCCGGTCTCCC
DNA 2: TGGTGGCTACGACGGGATT
B14: UUGGUAC (DNA:RNA)
RNA: GGGAGACCGGAAUUCAGAUUGUCCUUGGUACUUAAAUCCCGUCGUAGCCACCA
DNA 1: CAATCTGAATTCCGGTCTCCC
DNA 2: TGGTGGCTACGACGGGATT
B15: CGUCAGG (DNA:RNA)
RNA: B1 RNA with A26G, C27U, A28C, U30G, A31G
DNA 1: CAATCTGAATTCCGGTCTCCC
DNA 2: TGGTGGCTACGACGGGATT
B16: ACUGCGG (DNA:RNA)
RNA: B14 RNA with U25A, U26C, G27U, U29C, A30G, C31G
DNA 1: CAATCTGAATTCCGGTCTCCC
DNA 2: TGGTGGCTACGACGGGATT
B17: UAAAUAU (DNA:RNA)
RNA: B14 RNA with U26A, G27A, G28A, C31U
DNA 1: CAATCTGAATTCCGGTCTCCC
DNA 2: TGGTGGCTACGACGGGATT
B18: UCUACGU (DNA:RNA)
RNA: B1 RNA with C25U, A26C, C27U, A29C, U30G, A31U
DNA 1: CAATCTGAATTCCGGTCTCCC
DNA 2: TGGTGGCTACGACGGGATT
B19: AGUUUCU (DNA:RNA)
RNA: B14 RNA with U25A, U26G, G27U, G28U, A30C, C31U
DNA 1: CAATCTGAATTCCGGTCTCCC
DNA 2: TGGTGGCTACGACGGGATT
B20: UAGACCC (DNA:RNA)
RNA: B14 RNA with U26A, G28A, U29C, A30C
DNA 1: CAATCTGAATTCCGGTCTCCC
DNA 2: TGGTGGCTACGACGGGATT
B21: UUAAAUC (DNA:RNA)
RNA: B1 RNA with C25U, A26U, C27A, A31C
DNA 1: CAATCTGAATTCCGGTCTCCC
DNA 2: TGGTGGCTACGACGGGATT
B22: UUGAUCC (DNA:RNA)
RNA: B14 RNA with G28A, A30C
DNA 1: CAATCTGAATTCCGGTCTCCC
DNA 2: TGGTGGCTACGACGGGATT
B23: UUAAAUG (DNA:RNA)
RNA: B1 RNA with C25U, A26U, C27A, A31G
DNA 1: CAATCTGAATTCCGGTCTCCC
DNA 2: TGGTGGCTACGACGGGATT
B24: UUGAAAU (DNA:RNA)
RNA: B14 RNA with G28A, U29A, C31U
DNA 1: CAATCTGAATTCCGGTCTCCC
DNA 2: TGGTGGCTACGACGGGATT
B25: UUGAUUG (DNA:RNA)
RNA: B14 RNA with G28A, A30U, C31G
DNA 1: CAATCTGAATTCCGGTCTCCC
DNA 2: TGGTGGCTACGACGGGATT
B26: UUGAAUG (DNA:RNA)
RNA: B1 RNA with C25U, A26U, C27G, A31G
DNA 1: CAATCTGAATTCCGGTCTCCC
DNA 2: TGGTGGCTACGACGGGATT
B27: UUGAUUC (DNA:RNA)
RNA: B14 RNA with G28A, A30U
DNA 1: CAATCTGAATTCCGGTCTCCC
DNA 2: TGGTGGCTACGACGGGATT
B28: UUGUUGA (DNA:RNA)
RNA: B14 RNA with G28U, A30G, C31A
DNA 1: CAATCTGAATTCCGGTCTCCC
DNA 2: TGGTGGCTACGACGGGATT
B29: UUGAAUC (DNA:RNA)
RNA: B14 RNA with G28A, U29A, A30U
DNA 1: CAATCTGAATTCCGGTCTCCC
DNA 2: TGGTGGCTACGACGGGATT
B30: CCAAUUG (DNA:RNA)
RNA: B1 RNA with A26C, C27A, A29U, A31G
DNA 1: CAATCTGAATTCCGGTCTCCC
DNA 2: TGGTGGCTACGACGGGATT
B31: GUGGUAG (DNA:RNA)
RNA: B14 RNA with U25G, C31G
DNA 1: CAATCTGAATTCCGGTCTCCC
DNA 2: TGGTGGCTACGACGGGATT

biological target: T1, RBFOX1 RRM RbFoxmut (Fox-RRM*); assay: EMSA; HiTS-Eq, 1 nM pool, 10 min; buffer printed only for the single-RNA assays: 10 mM Tris pH 7.5, 150 mM NaCl, 3.4 mM EDTA, 0.001% NP-40, 30 C; conditions: tags: His6 N-terminal (pET28a); label: 5' 32P
Outline: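 Purified RbFox RRM (wild type or mutant) was equilibrated for 10 min in 50 µL with 1 nM of a 5′-radiolabelled pool of RNA with 7 randomized nucleotides, its flanks annealed to DNA oligonucleotides, across increasing protein concentrations. Free RNA was separated by 8% native PAGE, excised, reverse-transcribed, PCR-barcoded and sequenced on an Illumina HiSeq 2500. Relative association constants came from read-count changes of each variant against the control reaction, normalised to the cognate motif.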

Binder	binding signal
B1	0.084 KA relative to UGCAUGU
B2	0.0673 KA relative to UGCAUGU
B3	0.409 KA relative to UGCAUGU
B4	0.245 KA relative to UGCAUGU
B5	0.261 KA relative to UGCAUGU
B6	0.396 KA relative to UGCAUGU
B7	0.27 KA relative to UGCAUGU
B8	0.155 KA relative to UGCAUGU
B9	0.494 KA relative to UGCAUGU
B10	0.206 KA relative to UGCAUGU
B11	0.0997 KA relative to UGCAUGU
B12	0.0571 KA relative to UGCAUGU
B13	0.436 KA relative to UGCAUGU
B14	0.144 KA relative to UGCAUGU
B15	0.113 KA relative to UGCAUGU
B16	0.0963 KA relative to UGCAUGU

Binder	binding signal
B17	0.0636 KA relative to UGCAUGU
B18	0.118 KA relative to UGCAUGU
B19	0.0838 KA relative to UGCAUGU
B20	0.0507 KA relative to UGCAUGU
B21	0.0555 KA relative to UGCAUGU
B22	0.0834 KA relative to UGCAUGU
B23	0.0888 KA relative to UGCAUGU
B24	0.0963 KA relative to UGCAUGU
B25	0.381 KA relative to UGCAUGU
B26	1.17 KA relative to UGCAUGU
B27	0.196 KA relative to UGCAUGU
B28	0.0998 KA relative to UGCAUGU
B29	0.374 KA relative to UGCAUGU
B30	0.0976 KA relative to UGCAUGU
B31	0.181 KA relative to UGCAUGU

Reference: paper PMC9911399, “Two distinct binding modes provide the RNA-binding protein RbFox with extraordinary sequence specificity”
